11 molecules from PubChem BioAssay (EPA / NIEHS) can be followed below.

The source made the active and inactive calls. Rule for the calls: active = hit-call score of the fitted dose curve at least 0.9, where 1 is the maximum; inactive = score below 0.9.

The nature of the assay: CCTE_Shafer_MEA_acute_synchrony_index: CCTE's Neural Acute Assay for Synchrony, Shafer Lab (AID 2284027).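 Note: fitted for loss of signal so actives lower synchrony relative to DMSO.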 As for the experimental part: CCTE_Shafer_MEA_acute assay is conducted using Axion Biosystems 48 well microelectrode array (MEA) plates and Maestro recording system. Each well of the MEA plate contains a grid of 16 microelectrodes embedded in the culture surface. Electrically active cells, such as neurons, can be cultured over the electrodes, and electrical activity in these cells can be recorded extracellularly. The spontaneous firing of neurons is captured from each electrode on a microsecond timescale providing both temporally and spatially precise data. […] The CCTE_Shafer_MEA_acute assay uses primary cultures of rat cortical neurons. As these cultures mature over time, neural networks develop functional activity and form cohesive networks in which electrical activity can be highly coordinated. Baseline 40-minute recordings are made on days post-plating 13 or 15, followed by a secondary 40-minute recording after chemical exposure.CCTE_Shafer_MEA_acute_synchrony_index is a component of the CCTE_Shafer_MEA_acute assay. It measures the synchrony of the neural network as a unitless measure between 0 (low synchrony) to 1 (high synchrony) during a recording in a microelectrode array (MEA) using Axion Biosystems Maestro 768 channel amplifier with the AxIS adaptive spike detector. The recordings before and after chemical treatment are used to calculate a percent change in the synchrony index in each well.Data from the assay component CCTE_Shafer_MEA_acute_synchrony_index was analyzed into 1 assay endpoint. This assay endpoint, CCTE_Shafer_MEA_acute_synchrony_index, was analyzed in the negative analysis fitting direction relative to DMSO as the negative control and baseline of activity. Using a type of functional reporter, gain or loss-of-signal activity can be used to understand electrical activity.
Spontaneous activity in the cortical cultures was recorded using an Axion Biosystems Maestro 768 channel amplifier and Axion Integrated Studios (AxIS) v1.8 (or later) software. The amplifier recorded from all channels simultaneously (gain = 1200 x; sampling rate = 12.5 kHz/channel): raw signals were filtered with a Butterworth band-pass filter (300-5000 Hz), which filters out slower local field potentials leaving only fast potentials, i.e., "spikes", arising from extracellular currents associated with action potentials (Pine 2006; Wheeler and Nam 2011). On-line spike detection of filtered signals was conducted with the AxIS adaptive spike detector, using a threshold of 8x the root mean squared (rms) noise on each channel. Any electrodes with rms noise levels greater than 5 uV were grounded (e.g., no data were recorded). Once grounded, an electrode was grounded for the duration of the experiment. All recordings were conducted at 37 C. Wells were deemed usable if on the day of the exposure >/= 10 electrodes were active (defined as >/= 5 spikes/min). On DIV 13 or 15, a minimum of three wells from one cortical culture preparation were treated with each compound (0.03-40 uM). Prior to recording baseline activity, each mwMEA plate was placed in the Maestro at 37 C and allowed to sit for 20 min while firing rates stabilized. Baseline activity (40 min) was recorded before the addition of each compound. An additional 40 min of spontaneous activity was recorded in the presence of each compound. Changes in network parameters relative to baseline were assessed following compound treatment.
Turning to `O=C(c1ccc(O)cc1)c1ccc(O)cc1O`, the result was inactive.

For the molecule `CN1C(=O)N(C)C(O)C1O` (stereo unspecified), the molecule was called inactive.

As for `Nc1ccc(N)c(Cl)c1`, the call was inactive.

Consider `CCO[Si](C)(OCC)OCC`, for which the result was inactive.

As for `CCCCC(CC)COCC1CO1` (stereo unspecified), the molecule was called inactive.

`CO[Si](OC)(OC)c1ccccc1`: the result was inactive.

As for `C=C[Si](OC(C)=O)(OC(C)=O)OC(C)=O`, the molecule was called inactive.

With `O=C1CCCN1CCO`, the molecule was called inactive.

Take `CCOC(=O)c1ccccc1C(=C1C=C(Br)C(=O)C(Br)=C1)c1cc(Br)c(O)c(Br)c1`: the result was inactive.

One may read the AC50 as the midpoint of the concentration-response curve, whichever way the signal moves. In the case of `Nc1ncn([C@@H]2O[C@H](CO)[C@@H](O)[C@H]2O)c(=O)n1`, the AC50 was 9.61 µM (active).

Take `CCCCC(CC)COC(=O)c1ccccc1O` (stereo unspecified): the molecule was called inactive.
